Screening results: PubChem, National Center for Advancing Translational Sciences (NCATS)
Most compounds without a hit are left out; they make up all but 21% or so of the library.
SARS PLpro yeast = SARS-CoV PLP inhibition in yeast. S. cerevisiae expressing SARS-CoV PLpro, growth rescue. Potency, µM (top dose mostly 32.9 µM), most hits filed as activators. 330,000 compounds, 0.19% hits. AID 485353; calls by dose curve; note: nearly all actives have a fitted effect of over 55% in size
Pf growth 48h = P. falciparum growth inhibition at 48 hours (one generation) | Potency, µM (series often up to 28.7 µM), hits mostly inhibitors | 310,000 compounds, 5.9% hits | AID 504832 | P. falciparum luciferase growth in erythrocytes, 48 h
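Luminescence readout; reporter = integrated firefly luciferase in P. falciparum. RBC culture at 2% hematocrit, 0.1% parasitemia final, 37 C/5% CO2; decreased signal taken as growth inhibition.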
Pf growth 96h = P. falciparum growth inhibition at 96 hours; P. falciparum luciferase reporter growth, 96 h; Potency, µM (titrated, usually from 28.7 µM), most hits filed as inhibitors; 320,000 compounds, 6.9% hits; AID 504834
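Parasite growth measured via integrated firefly luciferase reporter in P. falciparum. Infected erythrocytes at 2% hematocrit, 0.05% parasitemia final were treated 96 hours at 37 C under 5% CO2, and luminescence was read.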
Cycloheximide cs = counter-screen for Shiga toxin inhibitors: cycloheximide protein synthesis inhibition; max response, %; 300,000 compounds, 12% hits; cell reporter, cycloheximide protein synthesis inhibition counterscreen; AID 2314; in the data active = max response mostly above about 13%, no sharp cut-off; inactive = mostly below about 14%; note: read at 38.3 µM for the half of the compounds with a filed dose
NS1 function inh = inhibitors of influenza NS1 protein function; Potency, µM (series often up to 46.1 µM); 270,000 compounds, 0.4% hits; AID 2326; calls by dose curve; note: actives are rising curves; nearly all actives have a fitted effect of over 50% in size
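OD600 was taken as the measure of yeast growth restored by compound in an NS1-expressing S. cerevisiae strain. Cells had been washed out of glucose medium and diluted 1:100 into galactose -URA medium, pH 6.0.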
Shiga inhibitor = Shiga toxin inhibition. 290,000 compounds, 9.2% hits. inhibition, % at 38.7 µM. Vero cells, Shiga toxin protein synthesis inhibition reporter; in the data active = inhibition mostly above about 28%, no sharp cut-off; inactive = mostly below about 43%
A number is an active result; – = inactive; ? = inconclusive; · = not tested or not shown; + = active, no number; [ ] = remark or other dose. Unless noted, calls come from the whole dose curve; as a rule, active = well fitted inhibition curve with a large enough effect; inconclusive = small, poorly fitted or top-dose-only effect, or another doubt; inactive = no such curve, though single readings can be large or run the other way.

SMILES	SARS PLpro yeast	Pf growth 48h	Pf growth 96h	Cycloheximide cs	NS1 function inh	Shiga inhibitor
COc1cc(C(=S)N2CCOCC2)cc(OC)c1OS(=O)(=O)c1ccc(NC(C)=O)cc1	–	–	13µM	–	–	–
O=C(c1cc2ccccc2o1)c1cccs1	–	–	·	50	–	82
Cn1c(=O)[nH]c(=O)c2c1nc(N1CCc3ccccc3C1)n2CCSc1nc2ccccc2s1	–	5.2µM	–	–	–	–
Cc1cc(NS(=O)(=O)c2ccc(NC(=O)c3ccc([N+](=O)[O-])c(Cl)c3)cc2)no1	–	–	?	–	–	–
CN1CCN(c2c(/C=N/O)c3ccccc3n2C)CC1	–	–	–	–	–	–
COC(=O)/C(C#N)=C/c1c(N2CCN(c3ccccc3)CC2)nc2c(C)cccn2c1=O	–	9.28µM	?	–	–	–
Cc1ccc(Cl)c(NC(=O)COC(=O)c2ccccc2C(=O)c2ccc(Cl)c([N+](=O)[O-])c2)c1Cl	–	–	–	–	–	–
S=c1[nH]nc(Cc2sc(-c3ccccc3)nc2-c2ccccc2)o1	–	·	–	–	–	–
COc1cccc(/C=N/c2oc(-c3ccccc3)cc2C#N)c1O	–	–	–	23.7	–	–
CCCC1=NN(c2ccc([N+](=O)[O-])cc2)C(=O)/C1=C/N(C)C	–	–	–	19.8	–	–
CC1CN(C(=O)Nc2cccc(Cl)c2)C2(CCCCCC2)O1 (stereo unspecified)	–	–	–	–	·	–
O=C(Nc1ccc2ccccc2c1)c1ccccc1F	–	–	–	24	–	–
CCc1nnc(N2C(=N)SCC2=O)s1	–	?	?	–	–	–
COc1cc(OC)cc(C(=O)N2CCN(C(=O)c3cccnc3)CC2)c1	–	?	15µM	–	–	–
Cc1[nH]c2ccccc2c1/C=N/n1cnnc1	–	–	–	–	–	–
O=C(NCC1CCCO1)c1ccc[nH]1 (stereo unspecified)	–	–	–	–	–	–
O=C1CN(c2nc(-c3cccnc3)nc3scc(-c4ccccc4)c23)CCN1	–	?	?	19	·	–
Cc1ccc(Cl)c(OC(=O)C2CSC3(C)CCC(=O)N23)c1 (stereo unspecified)	–	–	–	·	·	·
CCc1ccc(C2c3[nH]c4ccccc4c3CCN2C(=O)c2ccc(=O)n(C)n2)cc1 (stereo unspecified)	–	8.3µM	?	–	–	–
CCOc1ccc(NC(=NCc2ccc3c(c2)OCO3)SC2CC(=O)N(c3ccccc3)C2=O)cc1 (stereo unspecified)	–	?	?	–	–	–
COc1cccc(NC(=O)C2CCN(Cc3cnn(-c4ccccc4)c3-n3cccc3)CC2)c1	–	·	?	51	–	–
Cc1nc2c(-c3ccc(F)cc3)c(C)nn2c(C)c1CCC(=O)N1CCN(c2ccccc2)CC1	–	·	?	–	–	–
Cc1ccc(/C=C/C(=O)N2CCN(c3ncccn3)CC2)o1	–	–	–	–	–	–
Cc1cc(C(=O)N=Nc2c(O)n(C)c3ccccc23)c(C)o1	–	–	–	27	–	–
Cc1ccc(-c2nn(Cc3ccccc3)cc2C(=O)O)cc1	–	–	–	–	–	–
SMILES	SARS PLpro yeast	Pf growth 48h	Pf growth 96h	Cycloheximide cs	NS1 function inh	Shiga inhibitor
Cc1cccc(NC2=C(NC(=O)c3ccccc3)C(=O)c3ccccc3C2=O)c1	–	0.465µM	?	13.9	–	–
COc1cc(Cl)ccc1OCc1cc(C(=O)N2C[C@]3(C)C[C@H]2CC(C)(C)C3)no1	–	?	–	72	–	111
Cc1[nH]c2ccccc2c1/C=N/NC(=O)Nc1ccccc1	–	–	–	28	·	+
COc1ccc(OC)c(/C=C2\SC(=S)N(Cc3cccnc3)C2=O)c1	–	–	9.3µM	–	–	–
Cc1c(C(=O)NC2CCCC2)oc2ccccc12	–[6.58 µM]	–	–	·	·	·
CCOC(=O)c1[nH]cnc1C(=O)Nc1cccc(Cl)c1	–	–	?	–	–	–
COc1cccc(CNC(=O)Cc2ccc(NC3=NC4CS(=O)(=O)CC4S3)cc2)c1 (stereo unspecified)	–	–	?	–	–	–
O=C(Nc1cccc(Cl)c1)c1ccccc1	–	–	–	·	·	·
Nc1c(Cl)cc(C2=NCCn3c2c2ccc([N+](=O)[O-])cc2[n+]3[O-])cc1Cl	–	13µM	?	·	·	·
O=C(COC(=O)c1cccs1)c1ccc2c(c1)OCCO2	–	·	–	–	–	–
